Screening data as filed in PubChem.
ATXN2 expr inh: inhibitors of ATXN2 expression; HEK-293 ATXN2-luciferase reporter, luminescence, 24 h; Potency, µM (titrated, usually from 57 µM), for the others: top-dose activity change, negative = inhibition, usual class: inhibitors; 0.72% of 360,000 active; further: potency means the concentration at half of the fitted maximal effect; on the % scale 0 is the no-effect control and ±100 the full control effect; nearly all actives have a fitted effect of over 55% in size
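qHTS (up to 57 uM final) was run with 24 h compound exposure of reporter cells at 37 °C. Each well was multiplexed: SteadyGlo luminescence measured ATXN2-luciferase expression after a fluorogenic Gly-Phe-AFC viability readout (25 uM final).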
D3 ag: activates the human D3 dopamine receptor; max activation, %; P35462; D3R DiscoveRx beta-arrestin cells, luminescence, 90 min; 0.58% of 410,000 active; in the data active means max activation above about 30%; further: 0% is about no effect
Target sequence (P35462 whole entry, looked up): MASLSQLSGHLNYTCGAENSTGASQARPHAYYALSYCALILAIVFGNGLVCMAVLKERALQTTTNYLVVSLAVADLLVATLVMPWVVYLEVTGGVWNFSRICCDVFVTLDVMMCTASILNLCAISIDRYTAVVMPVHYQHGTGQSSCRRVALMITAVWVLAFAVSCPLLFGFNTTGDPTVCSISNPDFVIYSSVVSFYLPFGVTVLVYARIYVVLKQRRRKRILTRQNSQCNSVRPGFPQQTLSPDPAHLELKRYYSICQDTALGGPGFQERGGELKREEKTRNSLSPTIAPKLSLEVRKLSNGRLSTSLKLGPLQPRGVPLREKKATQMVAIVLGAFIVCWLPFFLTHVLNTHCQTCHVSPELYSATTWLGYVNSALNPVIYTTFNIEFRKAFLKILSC
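Agonist mode: compounds and dopamine controls were applied to plated cells for 90 min at 37 degrees C after an overnight attachment at 1500 cells/well. Luminescent read-out followed 30 - 60 minutes at room temperature with DiscoveRx detection reagent.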
DRD3 antagonist: antagonists of human D3 dopamine receptor; D3R cells, DiscoveRx beta-arrestin luminescence, antagonist mode; hits give low values; P35462; max response, negative = inhibition, %; 2.5% of 360,000 active; in the data active means max response below about -50%; inconclusive means no clear call, values can overlap the other calls; further: on the % scale 0 is the no-effect control and ±100 the full control effect
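Cells expressing the human receptor were seeded at 1500 cells/well, incubated overnight at 37 degrees C in 5% CO2, then exposed to library compounds with dopamine controls for 90 minutes at 37 degrees C before luminescent detection.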
ATXN viability: cell viability loss in ATXN counter-screen | Potency, µM (doses to about 56.7 µM), actives largely listed as cytotoxic | S2 cells (HEK-293 line with an ATXN2-luciferase reporter) viability, CellTiter-Fluor protease fluorescence, 24 h | AID 651635 | 0.49% of 400,000 active; further: potency means the concentration at half of the fitted maximal effect; nearly all actives have a fitted effect of over 40% in size
TGFb inhibitor: TGF-b pathway inhibition; HepG2 CAGA-GFP TGF-b/SMAD3 reporter, GFP fluorescence, 18 h; TGF-beta stimulated, 500 pg/mL final; Potency, µM (highest dose often 46.1 µM), without a hit: at the highest dose activity, negative = inhibition, actives largely listed as inhibitors; 1.2% of 410,000 active; further: potency means the concentration at half of the fitted maximal effect; on the % scale 0 is the no-effect control and ±100 the full control effect; nearly all actives have a fitted effect of over 65% in size
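Inhibition was scored as loss of TGF-beta-induced (500 pg/mL final, 18 hours, 37 degrees C) GFP in HEPG2 cells carrying a CAGA-GFP reporter, in DMEM with 1% FBS. Well GFP was summed per cell; Activity was normalised to unstimulated and stimulated DMSO wells, then concentration-response fitting.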
HepG2 viability: kills HepG2 cells in TGF-b inhibitor counter-screen; HepG2 CAGA-GFP viability, ATP luminescence, 18 h; Potency, µM (top dose mostly 46.1 µM), without a hit: at the top dose activity change, negative = cytotoxicity, actives largely listed as cytotoxic; 0.76% of 410,000 active; AID 588856; further: potency means the concentration at half of the fitted maximal effect
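CellTiter-Glo luminescence gave cytotoxicity after 18 hours at 37 degrees C. The cells were HepG2 CAGA-GFP in 1% FBS DMEM, stimulated with 500 pg/mL TGF-beta after compound addition. %Activity was normalised to no-cell wells (complete cell-killing) and DMSO (no toxicity), and curves were fitted and classified.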
Numbers without * were called inactive; i = inactive; u = inconclusive; x = no result shown; [ ] = dose if it differs, or a comment. An excerpt weighted towards active compounds, which were near 4.8% of everything screened. Unless noted, the call rests on the fitted dose curve; in most records, active means well fitted curve in the direction sought with a large enough effect; inconclusive means small, poorly fitted or top-dose-only effect, or another doubt; inactive means no such curve, though single readings can be large; an effect the other way counts as inactive or inconclusive.

SMILES	ATXN2 expr inh	D3 ag	DRD3 antagonist	ATXN viability	TGFb inhibitor	HepG2 viability
NS(=O)(=O)c1cc2c(cc1Cl)CN(C1CCCCC1)C2=O	8%	x	x	i	x	x
Cc1cccc2c(N3CCCC3)nc(CNS(=O)(=O)c3ccc4ccccc4c3)nc12	x	x	x	i	x	x
COC(=O)c1cc(CNC(=O)c2ccncc2)cc(NC(=O)c2ccccc2Cl)c1	x	x	x	i	x	x
COc1ccc(-c2csc(N(CCCN(C)C)C(=O)c3ccccc3Cl)n2)cc1	u	-24	-71*	i	u	-44%
CC(=O)OCC1=C(C(=O)O)N2C(=O)C(NC(=O)c3ccc(F)cc3)C2SC1 (configuration not stated)	x	0	15	14µM*	-5%	4%
COc1cc(-c2nn3c(-c4cc(-c5ccccc5)n[nH]4)nnc3s2)cc(OC)c1OC	x	x	x	x	-2%	-8%
COc1ccc(NC(=O)CC2Oc3ccc(C)cc3NC2=O)cc1Cl (configuration not stated)	x	-9	x	x	0%	-24%
Cc1ccccc1OCC(=O)NCC(=O)OCC(=O)c1ccc(Br)cc1	x	x	x	x	16%	5%
CC(C)c1cccc(-c2csc(C(C)(O)c3ccc(F)c(F)c3)n2)c1 (configuration not stated)	0%	-9	-17	i	u	20µM*
Cc1ccn2cc(CNC(=O)c3cccc(C(F)(F)F)c3)nc2c1	x	-25	x	x	-8%	-4%
COC(=O)c1cc(NS(=O)(=O)c2ccc3c(c2)CCC(=O)N3)cc(C(=O)OC)c1	10%	33*	31	i	4%	-11%
Cc1ccnc(NC(c2cc(C)ccc2O)c2ccc3cccnc3c2O)c1 (configuration not stated)	x	3	x	x	x	-48%
CCOC1=C2[C@H](c3ccccc3)N(S(=O)(=O)c3ccc(C)cc3)C(C(C)(C)C)[C@H]2C(C#N)(C#N)C(C#N)(C#N)C1 (some centres not stated)	25µM*	6	10	18µM*	10µM*	16µM*
CC(C)COc1cccc(-c2cc(C(=O)N/N=C/c3ccncc3)c3ccccc3n2)c1	80%	34*	66	i	-11%	-47%
COc1cccc(-n2ccnc2SCC(=O)Nc2ccc(Cl)c(Cl)c2)c1	x	-24	x	x	-21%	1%
COCC(=O)Nc1cc(C(=O)N2CCSCC2)cc2nc(-c3ccccc3)n(C)c12	x	x	x	i	x	x
Cc1cnc(-n2ncc(C(=O)NCC3COCCO3)c2C2CC2)nc1-c1cccs1 (configuration not stated)	x	x	x	i	x	x
COc1ccccc1C1CN(CC(=O)N2CCC(N3CCOCC3)CC2)Cc2ccccc2O1 (configuration not stated)	x	x	x	i	x	x
CC1(Oc2cccc(F)c2)CCN(Cc2ccc(-c3ccccn3)cc2)C1 (configuration not stated)	-9%	-27	-67*	i	20%	-30%
COc1cc2c(C(=O)N(C)c3cc(Cl)ccc3OC)cn(CC(C)C)c(=O)c2cc1OC	u	-11	x	i	u	-36%
CCOC(=O)c1[nH]cnc1N=Nc1c(O)ccc2ccccc12	11µM*	-6	-5	10µM*	0%	4%
CC[C@H]1OC(=O)[C@H](C)[C@@H](O[C@H]2C[C@@](C)(OC)[C@@H](O)[C@H](C)O2)[C@H](C)[C@@H](O[C@@H]2O[C@H](C)C[C@H](N(C)C)[C@H]2O)[C@](C)(O)C[C@H](C)C(=NOCOCCOC)[C@H](C)[C@@H](O)[C@]1(C)O	-10%	x	x	i	x	x
COc1cc(NS(=O)(=O)c2cccc3nsnc23)cc(OC)c1	-6%	3	-64*	i	-6%	-37%
COc1ccc2[nH]c3c(=S)nc[nH]c3c2c1	2%	2	-56*	i	24%	-4%
CCc1ccc(NC(=O)C(C)OC(=O)c2ccc(NS(=O)(=O)c3ccc(C)c([N+](=O)[O-])c3)cc2)cc1 (configuration not stated)	-25%	-22	-53*	u	u	-2%
